Assay results taken from PubChem BioAssay AID1159580 (chemical genetic matrix, 2015).
Values joined by “and” are separate entries in the source; they are usually repeats but may differ in a detail not shown here. Equal values may be shown once. Hit rate of the full screen: of about 5,500 compounds, about 2,000 (36%) were called active. About 18% were inconclusive and are not listed. Rule as the data show it: active = normalized growth mostly below about 0.91 (no sharp cut-off); inconclusive = no clear call, values can overlap the other calls; inactive = mostly above about 0.92. The list shows a part of the results.

Experiment: chemical genetic growth profiling, strain panel (AID 1159580);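 also: tested at 20 µM; growth read once vehicle control cultures reached saturation at 30 °C; 1 = growth at the plate median or of vehicle wells; lower values mean less growth of the strain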
Conditions: S. cerevisiae deletion strains, growth OD

COc1ccc2c(c1)O[C@@H]1COc3cc(OC)c(OC)cc3[C@@H]1C2=O
normalized growth (locus YAL021C, strain ccr4, stronger effect = lower value): 0.977 (inactive) | normalized growth (locus YAL026C, strain drs2, stronger effect = lower value): 0.694 (active) | normalized growth (locus YAL030W, strain snc1, stronger effect = lower value): 0.663 (active) | normalized growth (locus YBL061C, strain skt5, stronger effect = lower value): 0.707 (active) | normalized growth (locus YBR009C, strain hhf1, stronger effect = lower value): 0.34 (active) | normalized growth (locus YBR021W, strain FUR4, stronger effect = lower value): 0.897 (inactive) | normalized growth (locus YBR023C, strain chs3, stronger effect = lower value): 0.819 (active) | normalized growth (locus YBR171W, strain sec66, stronger effect = lower value): 0.965 (inactive) | normalized growth (locus YBR229C, strain ROT2, stronger effect = lower value): 0.997 (inactive) | normalized growth (locus YBR231C, strain swc5, stronger effect = lower value): 0.554 (active) | normalized growth (locus YBR279W, strain paf1, stronger effect = lower value): 0.527 (active) | normalized growth (locus YCL011C, strain gbp2, stronger effect = lower value): 0.674 (active) | normalized growth (locus YCL016C, strain dcc1, stronger effect = lower value): 0.614 (active) | normalized growth (locus YCL029C, strain bik1, stronger effect = lower value): 0.68 (active) | normalized growth (locus YCL061C, strain MRC1, stronger effect = lower value): 0.354 (active) | normalized growth (locus YCL069W, strain vba3, stronger effect = lower value): 0.384 (active) | normalized growth (locus YCR088W, strain abp1, stronger effect = lower value): 0.823 (active) | normalized growth (locus YDL005C, strain med2, stronger effect = lower value): 0.979 (inactive) | normalized growth (locus YDL035C, strain GPR1, stronger effect = lower value): 0.906 (inactive) | normalized growth (locus YDL040C, strain nat1, stronger effect = lower value): 0.967 (inactive) | normalized growth (locus YDL074C, strain BRE1, stronger effect = lower value): 0.676 (active) | normalized growth (locus YDL101C, strain DUN1, stronger effect = lower value): 0.669 (active) | normalized growth (locus YDL134C, strain PPH21, stronger effect = lower value): 0.68 (active) | normalized growth (locus YDL185W, strain tfp1, stronger effect = lower value): 0.935 (inactive) | normalized growth (locus YDL192W, strain arf1, stronger effect = lower value): 0.893 (active) | normalized growth (locus YDR001C, strain nth1, stronger effect = lower value): 0.97 (inactive) | normalized growth (locus YDR069C, strain doa4, stronger effect = lower value): 1.02 (inactive) | normalized growth (locus YDR101C, strain arx1, stronger effect = lower value): 0.913 (active) | normalized growth (locus YDR137W, strain rgp1, stronger effect = lower value): 0.995 (inactive) | normalized growth (locus YDR150W, strain NUM1, stronger effect = lower value): 0.977 (inactive) | normalized growth (locus YDR159W, strain sac3, stronger effect = lower value): 0.864 (inactive) | normalized growth (locus YDR162C, strain NBP2, stronger effect = lower value): 0.752 (active) | normalized growth (locus YDR195W, strain ref2): 0.842 (active) | normalized growth (locus YDR297W, strain sur2, stronger effect = lower value): 0.652 (active) | normalized growth (locus YDR318W, strain mcm21, stronger effect = lower value): 0.516 (active) | normalized growth (locus YDR334W, strain swr1, stronger effect = lower value): 0.427 (active) | normalized growth (locus YDR335W, strain msn5, stronger effect = lower value): 0.867 (active) | normalized growth (locus YDR388W, stronger effect = lower value): 0.975 (inactive) | normalized growth (locus YDR392W, strain spt3, stronger effect = lower value): 0.131 (active) | normalized growth (locus YDR502C, strain sam2, stronger effect = lower value): 0.831 (active) | normalized growth (locus YEL003W, strain gim4, stronger effect = lower value): 0.531 (active) | normalized growth (locus YEL037C, strain rad23, stronger effect = lower value): 0.981 (inactive) | normalized growth (locus YEL061C, strain CIN8 (second series), stronger effect = lower value): 0.257 (active) | normalized growth (locus YEL061C, strain CIN8, stronger effect = lower value): 0.315 (active) | normalized growth (locus YER015W, strain faa2, stronger effect = lower value): 0.693 (active) | normalized growth (locus YER016W, strain bim1, stronger effect = lower value): 0.818 (active) | normalized growth (locus YER110C, stronger effect = lower value): 0.799 (active) | normalized growth (locus YER111C, strain swi4, stronger effect = lower value): 0.423 (active) | normalized growth (locus YER155C, strain BEM2 (second series), stronger effect = lower value): 0.163 (active) | normalized growth (locus YER155C, strain BEM2, stronger effect = lower value): 0.426 (active) | normalized growth (locus YER167W, strain BCK2, stronger effect = lower value): 0.684 (active) | normalized growth (locus YFR010W, strain ubp6, stronger effect = lower value): 1.02 (inactive) | normalized growth (locus YGL078C, strain dbp3, stronger effect = lower value): 0.933 (inactive) | normalized growth (locus YGL086W, strain mad1, stronger effect = lower value): 0.458 (active) | normalized growth (locus YGL167C, strain pmr1, stronger effect = lower value): 0.974 (inactive) | normalized growth (locus YGL173C, strain kem1, stronger effect = lower value): 0.954 (inactive) | normalized growth (locus YGL227W, strain vid30, stronger effect = lower value): 0.28 (active) | normalized growth (locus YGL240W, strain doc1, stronger effect = lower value): 0.916 (inactive) | normalized growth (locus YGL248W, strain PDE1, stronger effect = lower value): 0.649 (active) | normalized growth (locus YGL253W, strain hxk2, stronger effect = lower value): 0.633 (active) | normalized growth (locus YGR135W, strain pre9, stronger effect = lower value): 0.786 (active) | normalized growth (locus YGR252W, strain gcn5, stronger effect = lower value): 0.755 (active) | normalized growth (locus YHR013C, strain ard1, stronger effect = lower value): 0.558 (active) | normalized growth (locus YHR027C, strain rpn1, stronger effect = lower value): 0.999 (inactive) | normalized growth (locus YHR030C, strain SLT2, stronger effect = lower value): 0.547 (active) and 0.988 (inactive) | normalized growth (locus YHR079C, strain IRE1 (second series), stronger effect = lower value): 0.814 (active) | normalized growth (locus YHR079C, strain IRE1, stronger effect = lower value): 0.97 (inactive) | normalized growth (locus YHR094C, strain hxt1, stronger effect = lower value): 0.699 (active) | normalized growth (locus YHR129C, strain ARP1, stronger effect = lower value): 0.489 (active) | normalized growth (locus YHR142W, strain chs7, stronger effect = lower value): 0.195 (active) | normalized growth (locus YHR200W, strain rpn10, stronger effect = lower value): 0.939 (inactive) | normalized growth (locus YIL066C, strain RNR3, stronger effect = lower value): 0.675 (active) | normalized growth (locus YIL073C, strain SPO22, stronger effect = lower value): 0.903 (inactive) | normalized growth (locus YIL125W, strain kgd1, stronger effect = lower value): 0.989 (inactive) | normalized growth (locus YIR030C, strain dcg1, stronger effect = lower value): 0.879 (active) | normalized growth (locus YJL092W, strain hpr5, stronger effect = lower value): 0.822 (active) | normalized growth (locus YJL095W, strain BCK1 (second series), stronger effect = lower value): 0.488 (active) | normalized growth (locus YJL095W, strain BCK1, stronger effect = lower value): 0.332 (active) and 0.966 (inactive) | normalized growth (locus YJL115W, strain asf1, stronger effect = lower value): 0.819 (active) | normalized growth (locus YJL129C, strain trk1, stronger effect = lower value): 0.441 (active) | normalized growth (locus YJL134W, strain LCB3, stronger effect = lower value): 0.935 (inactive) | normalized growth (locus YJL154C, strain vps35, stronger effect = lower value): 0.982 (inactive) | normalized growth (locus YJL164C, strain tpk1, stronger effect = lower value): 0.438 (active) | normalized growth (locus YJL166W, strain qcr8, stronger effect = lower value): 0.208 (active) | normalized growth (locus YJL168C, strain set2, stronger effect = lower value): 0.978 (inactive) | normalized growth (locus YJL187C, strain SWE1 (second series), stronger effect = lower value): 0.822 (active) | normalized growth (locus YJL187C, strain SWE1, stronger effect = lower value): 0.589 (active)
